Results filed as inconclusive are left out. Activity calls are given as the source filed them. Unless noted, calls follow the shape of the dose curve; as a rule, active = well fitted curve in the direction sought with a large enough effect in the repeat runs; inconclusive = weak or mixed curves; inactive = no such curve, though single readings can be large; an effect the other way counts as inactive or inconclusive.
Assays:
[1] = qHTS assay to identify small molecule agonists of the peroxisome proliferator-activated receptor delta (PPARd) signaling pathway - cell viability counter screen (AID 743211); also: % is scaled to controls: 0 for no effect and ±100 for the full control effect; nearly all actives have a fitted effect of over 55% in size
Outline: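 HEK293H PPARd-bla, 3000 cells/well; 5 h preincubation 37C/5% CO2; cpd in DMSO, 17 h 37C; B/G FRET substrate 2 h RT; CellTiter-Glo 30 min RT, luminescence.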

[2] = target: Peroxisome proliferator-activated receptor delta (Homo sapiens) (UniProt Q03181); experiment: qHTS assay to identify small molecule agonists of the peroxisome proliferator-activated receptor delta (PPARd) signaling pathway (AID 743212; calls by dose curve;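 also: HEK293H cells with PPARd UAS beta-lactamase reporter GeneBLAzer system; % is scaled to controls: 0 for no effect and ±100 for the full control effect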)
Chain of Peroxisome proliferator-activated receptor delta (Homo sapiens) (Q03181 whole entry, looked up): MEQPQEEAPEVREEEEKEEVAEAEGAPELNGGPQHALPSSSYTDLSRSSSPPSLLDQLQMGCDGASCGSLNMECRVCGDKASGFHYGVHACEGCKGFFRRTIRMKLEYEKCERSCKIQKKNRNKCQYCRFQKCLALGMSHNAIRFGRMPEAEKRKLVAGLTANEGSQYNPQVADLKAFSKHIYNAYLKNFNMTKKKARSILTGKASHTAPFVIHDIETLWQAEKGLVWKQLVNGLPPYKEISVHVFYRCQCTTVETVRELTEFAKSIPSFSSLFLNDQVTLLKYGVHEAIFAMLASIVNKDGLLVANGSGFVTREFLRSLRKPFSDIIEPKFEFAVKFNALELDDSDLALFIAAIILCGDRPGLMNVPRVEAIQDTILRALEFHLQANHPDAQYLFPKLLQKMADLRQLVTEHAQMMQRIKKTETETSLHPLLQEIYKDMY
Outline: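 Steps: seed PPARd-bla HEK293H cells; incubate 5 h, 37 C, 5% CO2; add compounds in DMSO; incubate, 37 C; add LiveBLAzer B/G FRET substrate; hold 2 h at room temperature; measure fluorescence.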

[3] = qHTS assay to identify small molecule antagonists of the peroxisome proliferator-activated receptor delta (PPARd) signaling pathway - cell viability counter screen (AID 743213); also: % is scaled to controls: 0 for no effect and ±100 for the full control effect; nearly all actives have a fitted effect of over 50% in size
Outline: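 In this counter screen, HEK293H cells carrying a UAS-beta-lactamase reporter are co-treated with test compounds and 300 nM L165041 (final) for 17 h at 37 C; cell viability is quantified by CellTiter-Glo luminescence.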

[4] = target: Peroxisome proliferator-activated receptor delta (Homo sapiens) (UniProt Q03181); experiment: qHTS assay to identify small molecule antagonists of the peroxisome proliferator-activated receptor delta (PPARd) signaling pathway (AID 743215; active = well fitted inhibition curve with a large enough effect in the signal ratio in the repeat runs, not every such curve was filed as active; the % refers to the signal ratio;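 also: cells stimulated with agonist L165041 at 300 nM final during compound exposure; series mostly up to about 62 µM; % is scaled to controls: 0 for no effect and ±100 for the full control effect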)
Outline: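 Screen format: qHTS, antagonist mode. HEK293H PPARd-bla cells received compound and 300 nM L165041 (final), 17 h, 37 C. Beta-lactamase detected via FRET substrate fluorescence, 2 h, room temperature.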

[5] = qHTS assay to identify small molecule agonists of the farnesoid-X-receptor (FXR) signaling pathway - cell viability counter screen (AID 743218); also: % is scaled to controls: 0 for no effect and ±100 for the full control effect; nearly all actives have a fitted effect of over 45% in size
Outline: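 Same-well cytotoxicity check on FXR-UAS-bla HEK 293T cells: 5 h attachment, 16 h compound at 37 C, CellTiter-Glo luminescence read at room temperature after 30 min.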

[6] = qHTS assay to identify small molecule antagonists of the farnesoid-X-receptor (FXR) signaling pathway - cell viability counter screen (AID 743221; active = well fitted cell-killing curve with a large enough effect in the repeat runs, not every such curve was filed as active; also: % is scaled to controls: 0 for no effect and ±100 for the full control effect; nearly all actives have a fitted effect of over 50% in size)
Outline: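 Luminescence from CellTiter-Glo measures cytotoxicity in GeneBLAzer FXR-UAS-bla HEK 293T cells. Cells were exposed to compounds with 50 uM chenodeoxycholic acid (final) for 16 h at 37 C, in wells also used for the reporter readout.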

[7] = target: Vitamin D3 receptor (Homo sapiens) (UniProt P11473); experiment: qHTS assay to identify small molecule agonists of the vitamin D receptor (VDR) signaling pathway (AID 743222; calls by dose curve; also: % is scaled to controls: 0 for no effect and ±100 for the full control effect)
Chain of Vitamin D3 receptor (Homo sapiens) (P11473 whole entry, looked up): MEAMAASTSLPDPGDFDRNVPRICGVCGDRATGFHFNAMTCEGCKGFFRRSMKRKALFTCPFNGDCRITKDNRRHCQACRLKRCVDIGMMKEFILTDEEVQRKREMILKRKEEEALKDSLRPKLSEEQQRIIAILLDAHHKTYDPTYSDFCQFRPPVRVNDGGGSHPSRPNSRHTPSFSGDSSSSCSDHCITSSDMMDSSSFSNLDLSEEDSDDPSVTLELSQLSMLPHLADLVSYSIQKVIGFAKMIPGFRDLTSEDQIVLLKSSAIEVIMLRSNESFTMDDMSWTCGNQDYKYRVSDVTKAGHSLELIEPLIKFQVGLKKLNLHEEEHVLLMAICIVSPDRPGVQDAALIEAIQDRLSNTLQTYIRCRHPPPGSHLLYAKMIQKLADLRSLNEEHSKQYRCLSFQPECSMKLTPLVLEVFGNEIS
Outline: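 Using LiveBLAzer B/G FRET detection, agonism was scored in VDR-bla cells exposed overnight (16 h, 37C) to DMSO-dissolved compounds; substrate incubation was 2 h at room temperature.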

[8] = target: Vitamin D3 receptor (Homo sapiens) (UniProt P11473); experiment: qHTS assay to identify small molecule antagonists of the vitamin D receptor (VDR) signaling pathway (AID 743223; active = well fitted inhibition curve with a large enough effect in the signal ratio in the repeat runs, not every such curve was filed as active; the % refers to the signal ratio; also: % is scaled to controls: 0 for no effect and ±100 for the full control effect)
Outline: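 Antagonist mode uses 1alpha,25-dihydroxyvitamin D3 at 3 nM final as stimulus. VDR-bla cells receive compounds in DMSO, incubate 16 h at 37C, then a beta-lactamase FRET substrate for 2 h at room temperature before fluorescence measurement.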

[9] = qHTS assay to identify small molecule agonists of the vitamin D receptor (VDR) signaling pathway - cell viability counter screen (AID 743224); also: series mostly up to about 63 µM; % is scaled to controls: 0 for no effect and ±100 for the full control effect; nearly all actives have a fitted effect of over 50% in size
Outline: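 Counter screen for cytotoxicity: VDR-bla cells at 2,000 cells/well, 16 h compound exposure, then CellTiter-Glo luminescence after the beta-lactamase measurement.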

[10] = qHTS assay to identify small molecule antagonists of the vitamin D receptor (VDR) signaling pathway - cell viability counter screen (AID 743225); also: % is scaled to controls: 0 for no effect and ±100 for the full control effect; nearly all actives have a fitted effect of over 50% in size
Outline: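 Read-out: CellTiter-Glo luminescence measured 30 min after reagent addition at room temperature. Cells were VDR-bla HEK 293T exposed 16 h at 37C, 5% CO2, to compound with 3 nM final calcitriol agonist.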

[11] = qHTS assay to identify small molecule agonists of the NFkB signaling pathway (AID 1159509; active = well fitted curve in the direction sought with a large enough effect in the signal ratio in the repeat runs, not every such curve was filed as active; the % refers to the signal ratio)
Outline: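 Readout: FRET fluorescence, 405 nm excitation, 460/530 nm emission; beta-lactamase expression disrupts FRET. Cells: ME-180 stably carrying NF-kB-driven bla reporter. Compound exposure 5 hr, 37 C, 5% CO2.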

[12] = qHTS assay to identify small molecule agonists of the NFkB signaling pathway - cell viability counter screen (AID 1159515; calls by dose curve; also: series mostly up to about 61 µM; % is scaled to controls: 0 for no effect and ±100 for the full control effect; nearly all actives have a fitted effect of over 55% in size)
Outline: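 Counter screen run alongside the NFkB-bla agonist assay: ME-180 reporter cells exposed to compounds for 5 hr, then lysed with CellTiter-Glo in the same wells. Luminescence, read after 30 min, reflects viable cells.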

[13] = qHTS assay to identify small molecule agonists of the endoplasmic reticulum stress response signaling pathway (AID 1159516; active = well fitted activation curve with a large enough effect in the signal ratio in the repeat runs, not every such curve was filed as active; the % refers to the signal ratio; also: % is scaled to controls: 0 for no effect and ±100 for the full control effect)
Outline: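 For this screen, HeLa cells stably carrying beta-lactamase under the ER stress response element received test compounds, positive controls or DMSO for 5 hr at 37 C; B/G FRET substrate was then added and dual-wavelength emission recorded.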

[14] = qHTS assay to identify small molecule agonists of the endoplasmic reticulum stress response signaling pathway - cell viability counter screen (AID 1159517; calls by dose curve)
Outline: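 After overnight attachment, ESRE-bla HeLa cells were treated with Tox21 library compounds for 5 hr. CellTiter-Glo luminescence, read 30 min post-addition at room temperature, reported viability.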

[15] = qHTS assay to identify small molecule antagonists of the retinoid-related orphan receptor gamma (ROR-gamma) signaling pathway - cell viability counter screen (AID 1159520)
Outline: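 Cytotoxicity was read from cellular ATP (CellTiter-Glo luminescence) after 16 hr at 37 C with 1 uM doxycycline induction. The inducer was added 2 hr after compound transfer to Tet-on ROR gamma CHO cells.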

[16] = target: Nuclear receptor ROR-gamma (Homo sapiens) (UniProt P51449); experiment: qHTS assay to identify small molecule antagonists of the retinoid-related orphan receptor gamma (ROR-gamma) signaling pathway (AID 1159521)
Outline: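 CHO Tet-on RORγ, RORE-luc reporter. Cpd 2 h pre-incubation, then dox hyclate 1 uM final, 16 h, 37 C/5% CO2. ONE-Glo luminescence; decrease = antagonist.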

[17] = qHTS assay to identify small molecule agonists of the AP-1 signaling pathway (AID 1159526; calls by dose curve; also: % is scaled to controls: 0 for no effect and ±100 for the full control effect)
[18] = target: Bile acid receptor (Homo sapiens) (UniProt Q96RI1); experiment: qHTS assay to identify small molecule antagonists of the farnesoid-X-receptor (FXR) signaling pathway (AID 743217; active = well fitted inhibition curve with a large enough effect in the signal ratio in the repeat runs, not every such curve was filed as active; the % refers to the signal ratio; also: % is scaled to controls: 0 for no effect and ±100 for the full control effect)
Chain of Bile acid receptor (Homo sapiens) (Q96RI1 whole entry, looked up): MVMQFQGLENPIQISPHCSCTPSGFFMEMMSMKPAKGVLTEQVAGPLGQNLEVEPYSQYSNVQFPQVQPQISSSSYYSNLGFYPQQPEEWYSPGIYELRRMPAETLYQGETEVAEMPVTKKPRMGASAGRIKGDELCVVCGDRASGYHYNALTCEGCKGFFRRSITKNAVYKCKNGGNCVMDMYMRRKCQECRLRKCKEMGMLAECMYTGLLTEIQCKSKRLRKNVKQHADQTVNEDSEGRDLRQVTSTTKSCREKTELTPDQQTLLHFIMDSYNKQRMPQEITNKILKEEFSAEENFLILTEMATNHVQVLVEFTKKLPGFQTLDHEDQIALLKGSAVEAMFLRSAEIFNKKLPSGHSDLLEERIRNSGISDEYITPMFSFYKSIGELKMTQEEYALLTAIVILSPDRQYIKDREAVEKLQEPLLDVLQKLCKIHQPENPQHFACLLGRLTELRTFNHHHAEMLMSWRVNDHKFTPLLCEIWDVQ
Outline: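 Quantitative HTS, beta-lactamase reporter format: FXR-UAS-bla HEK 293T cells co-treated 16 h at 37 °C with compounds and 50 uM final chenodeoxycholic acid, then read by B/G FRET fluorescence.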

[19] = target: Bile acid receptor (Homo sapiens) (UniProt Q96RI1); experiment: qHTS assay to identify small molecule agonists of the farnesoid-X-receptor (FXR) signaling pathway (AID 743220; active = well fitted activation curve with a large enough effect in the signal ratio in the repeat runs, not every such curve was filed as active; the % refers to the signal ratio; also: % is scaled to controls: 0 for no effect and ±100 for the full control effect)
Outline: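 FXR-UAS-bla HEK 293T cells carrying a UAS-driven beta-lactamase reporter were plated for 5 h at 37C/5% CO2, then exposed to DMSO-dissolved Tox21 10K compounds for 16 h at 37C. A LiveBLAzer B/G FRET substrate was loaded for 2 h at room temperature before fluorescence reading.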

[20] = qHTS assay to identify small molecule agonists of the AP-1 signaling pathway - cell viability counter screen (AID 1159525; calls by dose curve; also: nearly all actives have a fitted effect of over 55% in size)
Outline: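 Intracellular ATP by Cell Titer Glo luminescence (30 min, RT) in the same ME-180 AP-1-bla wells after the 5 h compound exposure at 37 °C. Normalised to tetra n-octyl ammonium bromide and DMSO controls.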

CCOC(=O)CC(=O)c1ccccc1
inactive: outcome [1] | outcome [2] | outcome [3] | outcome [4] | Potency [5] | outcome [6] | outcome [7] | outcome [8] | Potency [9] | outcome [10] | outcome [11] | outcome [12] | outcome [13] | Potency [14] | outcome [15] | outcome [16] | outcome [17]

NS(=O)(=O)c1cc2c(cc1Cl)CN(C1CCCCC1)C2=O
inactive: outcome [1] | outcome [3] | Potency [18] | Potency [5] | Potency [19] | outcome [6] | outcome [8] | Potency [9] | outcome [10] | outcome [11] | outcome [12] | outcome [13] | Potency [14] | outcome [15] | outcome [16] | outcome [20] | outcome [17]

CC(=O)Nc1ccc(S(=O)(=O)Cl)cc1
inactive: outcome [1] | outcome [2] | outcome [3] | outcome [4] | Potency [5] | outcome [6] | outcome [7] | outcome [8] | Potency [9] | outcome [10] | outcome [11] | outcome [12] | outcome [13] | Potency [14] | outcome [15] | outcome [16] | outcome [17]

NCCN1CCOCC1
inactive: outcome [1] | outcome [3] | Potency [5] | outcome [6] | outcome [7] | Potency [9] | outcome [10] | outcome [11] | outcome [12] | outcome [13] | Potency [14] | outcome [15] | outcome [16] | outcome [20] | outcome [17]

CC(COC(C)(C)C)OCCCO (stereo not drawn)
inactive: outcome [1] | outcome [3] | Potency [18] | Potency [5] | Potency [19] | outcome [6] | outcome [7] | outcome [8] | Potency [9] | outcome [11] | outcome [12] | outcome [13] | Potency [14] | outcome [15] | outcome [16] | outcome [20] | outcome [17]

FC(F)(F)c1ccccc1-n1ccnc1
inactive: outcome [1] | outcome [3] | outcome [4] | outcome [6] | outcome [7] | outcome [8] | Potency [9] | outcome [10] | outcome [11] | outcome [12] | outcome [13] | Potency [14] | outcome [15] | outcome [16] | outcome [20] | outcome [17]

Cc1cccc(C)c1OCC(C)N (stereo not drawn)
inactive: outcome [1] | outcome [3] | Potency [5] | outcome [6] | Potency [9] | outcome [10] | outcome [11] | outcome [12] | outcome [13] | Potency [14] | outcome [15] | outcome [16] | outcome [20] | outcome [17]

N[C@@H](COP(=O)(O)O)C(=O)O
inactive: outcome [1] | outcome [2] | outcome [3] | Potency [5] | Potency [19] | outcome [6] | outcome [7] | outcome [11] | outcome [13] | Potency [14] | activity, negative = cytotoxicity [15] -0.691% [at 19 µM] | activity change, negative = inhibition [16] -15% [at 19 µM] | viability change, negative = cytotoxic [20] 11.4% [at 15.8 µM] | activation [17] -0.856% [at 15.8 µM]

Nc1nnc(-c2cccc(Cl)c2Cl)c(N)n1
inactive: outcome [1] | outcome [2] | outcome [3] | outcome [4] | Potency [5] | Potency [19] | outcome [6] | outcome [7] | outcome [8] | outcome [10] | outcome [12] | outcome [13] | Potency [14] | outcome [15] | outcome [16] | outcome [20] | outcome [17]

CCCC/C=C/C=C\C=O
inactive: outcome [1] | outcome [2] | outcome [3] | outcome [4] | Potency [18] | Potency [5] | Potency [19] | outcome [6] | outcome [7] | outcome [8] | Potency [9] | outcome [10] | outcome [11] | outcome [12] | outcome [13] | Potency [14] | outcome [15] | outcome [17]

O=C(O)C(=O)Cc1ccccc1
inactive: outcome [1] | outcome [2] | outcome [3] | outcome [4] | Potency [5] | outcome [6] | outcome [7] | outcome [8] | outcome [10] | outcome [11] | outcome [13] | Potency [14] | outcome [15] | outcome [20] | outcome [17]

CCC(CC)CO
inactive: outcome [1] | outcome [2] | outcome [3] | outcome [4] | outcome [6] | outcome [7] | outcome [8] | Potency [9] | outcome [10] | outcome [11] | outcome [13] | Potency [14] | outcome [15] | outcome [16] | outcome [20] | outcome [17]

CC(CN)CC(C)(C)CCN (stereo not drawn)
inactive: outcome [1] | outcome [2] | outcome [3] | outcome [4] | Potency [18] | Potency [5] | Potency [19] | outcome [6] | outcome [7] | outcome [8] | Potency [9] | outcome [10] | outcome [11] | outcome [13] | Potency [14] | outcome [15] | outcome [20] | outcome [17]

CC(S)C(=O)NCC(=O)O (stereo not drawn)
inactive: outcome [1] | outcome [3] | Potency [5] | outcome [6] | outcome [7] | outcome [8] | Potency [9] | outcome [10] | outcome [11] | outcome [12] | outcome [13] | Potency [14] | outcome [15] | outcome [17]

CCOC(=O)c1ncn2c1CN(C)C(=O)c1cc(F)ccc1-2
inactive: outcome [1] | outcome [3] | Potency [5] | outcome [6] | outcome [8] | Potency [9] | outcome [11] | outcome [13] | Potency [14] | outcome [15] | outcome [16] | outcome [20] | outcome [17]

From PubChem BioAssay (Tox21)
